Spn MK inh – S. pneumoniae MK inhibitors, primary screen, biochemical, PK/LDH-coupled NADH absorbance | purified MK, PK/LDH-coupled NADH absorbance 340 nm | inhibition, % at 10 µM | actives 0.48% (n = 65,000);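 active = ranked among the strongest by inhibition in the single 10 µM screen, a fixed top-ranked set picked for dose follow-up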
Abs 340nm – compound light absorbance at 340 nm, profiling panel, artefact control, biochemical, MLSMR library, data from PS, PMK, MK assays; compound absorbance at 340 nm, fold over control; fold change at 10 µM; 65,000 tested, under 10 active;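 active = at 10 µM dose, initial 340 nm absorbance at least 2 fold that of control wells; inactive = change under 2 fold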;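 also: initial absorbance extrapolated from kinetic A340 decline of NADH oxidation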
DPM-DC inhibit – S. pneumoniae DPM-DC inhibitors, primary screen, biochemical, PK/LDH-coupled NADH fluorescence; diphosphomevalonate decarboxylase (Streptococcus pneumoniae D39); purified DPM-DC; calls only at 10 µM; actives 0.49% (n = 65,000);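 active = the 320 compounds with the highest percent inhibition in the single-dose primary screen, excluding strongly autofluorescent ones, cut at about 32% in these data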;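 also: kinetic rate of NADH fluorescence loss reporting ADP formed by the decarboxylase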
Spn PMK inh – S. pneumoniae PMK inhibitors, primary screen, biochemical, mevalonate pathway, pilot trial included; phosphomevalonate kinase (Streptococcus pneumoniae D39); purified PMK, PK/LDH-coupled NADH absorbance 340 nm; inhibition, % at 10 µM; actives 0.49% (n = 65,000); AID 539, 2006;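 active = top-ranked compounds by inhibition in the single 10 µM screen, taking a fixed number of the strongest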;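 also: 0% = full reaction with DMSO carrier and 100% = background rate without enzyme reaction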
NADH coupling – inhibitors of PK/LDH coupling enzymes, profiling panel, artefact control, biochemical, MLSMR library; coupled PK/LDH NADH assays, four targets; IC50, µM (doses to about 10 µM), for the others: top-dose inhibition; actives 0.02% (n = 65,000); AID 774, 2007;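 active = single-dose screening hits from any of four coupled enzyme assays that gave an IC50 when retested across doses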;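 also: the DPM-DC format reads NADH fluorescence rather than 340 nm absorbance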
Autofluor 339 – intrinsic fluorescence of library compounds, ex339/em460 – biochemical, MLSMR library, data from DPM-DC assay, artefact control, profiling panel; AID 709, 2007; actives 5.5% (n = 65,000); fluorescence fold increase at 10 µM; compound autofluorescence, ex339/em460 nm, NADH buffer; active compounds read high; 1 = no-compound wells, NADH background;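 active = at 10 µM, mean starting fluorescence two-fold or more over control wells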;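 also: signal is the first read of a kinetic run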
An asterisk follows results filed as active; i = inactive; · = no result given; + = active, no number. Rows were chosen to be rich in hits. Some 6.8% of all compounds tested hit in one or more screens of this group.

SMILES | Spn MK inh | Abs 340nm | DPM-DC inhibit | Spn PMK inh | NADH coupling | Autofluor 339
Cc1ccc(-c2cc(-c3ccccc3Cl)c(C#N)c(N)n2)o1 | 15 | 1.1 | · | 0 | 8% | 2.3*
CN(C(=O)C1CCOC1)c1nnc(C2CCOC2)s1 (centres undefined) | 1 | 1 | i | 27* | 9% | 1.1
CCC(C)c1ccc2oc(-c3ccc(NC(=O)Cn4cnc5c(=O)n(C)c(=O)n(C)c54)cc3)nc2c1 (centres undefined) | 0 | 1 | · | 0 | 0% | 3.7*
Cc1ccc(-c2nnc(CSc3nnc(COc4ccccc4)n3-c3ccc(C)cc3)o2)cc1 | 10 | 1 | i | 0 | 3% | 1.1
O=C(Nc1nc2nc(-c3ccccc3)cc(-c3ccccc3)n2n1)c1ccco1 | 9 | 1.1 | · | 0 | 5% | 4*
O=C1c2ccccc2NC(c2ccccc2)N1c1ccc(O)cc1 (centres undefined) | 13 | 1.1 | i | 13 | 9% | 1.6
CCn1nnc(NC(=O)c2ccc(-c3ccc(Cl)cc3)o2)n1 | 5 | 1 | i | 11 | 3% | 2.1*
COc1cc(CCC(=O)N2CCN(c3ccc(N4CCOCC4)nn3)CC2)cc(OC)c1OC | 8 | 1 | · | 15 | 12% | 2.2*
CC(C)CNc1oc(-c2ccc(F)cc2)nc1C#N | 1 | 1 | · | 5 | 2% | 2.4*
CCOc1ccccc1N1CCN(S(=O)(=O)c2ccc3c4c(cccc24)C(=O)N3)CC1 | 3 | 1.1 | i | 8 | 8% | 1.3
Cc1cccc(-c2nnc(SCc3cc(=O)[nH]c4ccccc34)n2C)c1 | 15 | 1.1 | i | 10 | 9% | 1
CCN1/C(=C(\O)c2ccccc2)C(=O)c2ccccc2S1(=O)=O | 14 | 1.1 | i | 8 | 7% | 1.1
CCOc1ccc(OCC)c(N=c2oc3c(C)ncc(CO)c3cc2C(N)=O)c1 | 1 | 1 | i | 4 | 2% | 0.97
N#Cc1nc(-c2ccco2)oc1NCCCN1CCOCC1 | 7 | 1.1 | · | 9 | 8% | 3.6*
CC(C)C(NS(=O)(=O)c1ccc(Br)s1)C(=O)O (centres undefined) | 0 | 0.97 | i | 15 | 5% | 1.1
COc1cccc(CNc2nc3nc(C)c(Cl)c(C)n3n2)c1 | 3 | 1 | · | 9 | 3% | 2.3*
Cc1cc(C)c2cc(CN(CC3CCCO3)S(=O)(=O)c3ccc4c(c3)OCCO4)c(=O)[nH]c2c1 (centres undefined) | 12 | 1 | i | 13 | 8% | 1.5
Cc1cc(OCC(=O)N2CCOCC2)cc2oc(=O)c3ccccc3c12 | 0 | 1 | · | 0 | 0% | 2.9*
O=C(c1cccc(N2C(=O)C3CC=CCC3C2=O)c1)N1CCN(c2ccccc2)CC1 (centres undefined) | 0 | 0.99 | i | 22 | 7% | 0.97
O=C(Nc1ccccc1-c1nc2ccccc2o1)c1ccc2c(c1)OCCO2 | 10 | 1 | · | 8 | 4% | 3.3*
CC(C)CCn1nnnc1C(c1ccc(F)cc1)N1CCN(C(=O)c2ccco2)CC1 (centres undefined) | 0 | 1 | i | 26* | 9% | 1.1
CCCN(CCC)CCNC(=O)c1cc2c(=O)n(C)c3ccccc3c2n1C | 5 | 1 | · | 10 | 4% | 1.6
CCOc1cc(CN2CCN(c3ccc(C(C)=O)cc3)CC2)ccc1OC | 44* | 1.2 | i | 0 | 15% | 1.1
CC(C)C(=O)Nc1cccc(-c2nc3ccccc3o2)c1 | 8 | 0.99 | i | 6 | 6% | 1.1
CCOC(=O)Nc1ccc(S(=O)(=O)Nn2cnnc2)cc1 | 5 | 1 | i | 14 | 6% | 1.1
SMILES | Spn MK inh | Abs 340nm | DPM-DC inhibit | Spn PMK inh | NADH coupling | Autofluor 339
CCCCCn1c2nc3ccccc3nc2c2c(=O)n(CC(C)C)cnc21 | 5 | 0.96 | i | 2 | 7% | 1.7
CCN1CCN(Cc2c(O)c(Cl)cc3c(C)cc(=O)oc23)CC1 | 0 | 1.1 | · | 0 | 0% | 2.2*
O=C(NCc1cn2ccsc2n1)c1c(F)cccc1Cl | 0 | 1.1 | i | 12 | 5% | 1.1
Cc1ccc(S(=O)(=O)C(C#N)c2nc3ccccc3nc2N2CCC(C)CC2)cc1 (centres undefined) | 6 | 1 | i | 12 | 9% | 1.6
Cc1ccc(C)c(C(=O)CC2(O)C(=O)N(C)c3ccccc32)c1 (centres undefined) | 1 | 0.98 | i | 16 | 3% | 1
CN(C)c1oc(-c2cccs2)nc1C#N | 3 | 1.1 | · | 4 | 4% | 2.4*
O=C1Nc2ccc(S(=O)(=O)N3CCOCC3)c3cccc1c23 | 4 | 1.1 | · | 0 | 2% | 4*
O=C(C1CCCCC1)N1CCC(c2nc3c(nnn3Cc3ccccc3Cl)c(=O)[nH]2)CC1 | 9 | 1 | + | 10 | 6% | 1.1
CCOc1ccccc1CN1CCN(S(=O)(=O)CC)CC1 | 58* | 1 | i | 10 | 23% | 1
Cn1c(/N=C/c2ccc3c(c2)OCO3)nc2ccccc21 | 10 | 1.1 | · | 8 | 9% | 2.1*
Cc1cccc(-n2c(=O)[nH]c3c(C(N)=O)nc(C(C)C)nc32)c1 | 0 | 1 | · | 10 | 5% | 5*
CCOC(=O)N1CCC(NC(=O)Cn2c3ccccc3c3cn[nH]c(=O)c32)CC1 | 0 | 1 | i | 15 | 5% | 1.2
CCOc1ccc(-c2nnc(NC(=O)c3ccc(OCC(C)C)c(OC)c3)o2)cc1 | 0 | 1 | · | 14 | 7% | 4.9*
O=C1C(=O)N(CCN2CCOCC2)C(c2ccncc2)/C1=C(/O)c1ccc2c(c1)OCO2 (centres undefined) | 79* | 1.1 | i | 0 | 26% | 1.1
O=C(Cc1cn2ccsc2n1)OCc1nc2ccccc2s1 | 1 | 1 | i | 25* | 9% | 1
COc1ccc(C2CC(c3ccc(OC)cc3)n3nc(NC(=O)c4ccco4)nc3N2)cc1 (centres undefined) | 4 | 1 | i | 0 | 1% | 1.4
O=C(NCc1nnc(SCC(=O)N2CCN(c3ccccc3)CC2)o1)c1ccco1 | 42* | 1 | i | 12 | 18% | 1.2
Cc1ccc2cc(CN(CCN3CCCC3)C(=O)Nc3ccccc3)c(=O)[nH]c2c1C | 0 | 1 | i | 6 | 2% | 1.3
O=C(CSc1nnc2ccccn12)NC(=O)NC1CCCCC1 | 5 | 1 | i | 19 | 8% | 1.1
CCCc1nnc(NC(=O)c2c(O)c3cccc4c3n(c2=O)CCC4)s1 | 10 | 1 | i | 12 | 10% | 2.8*
O=C(COc1ccc2ccccc2c1Br)Nn1cnnc1 | 7 | 1.1 | i | 4 | 4% | 1.1
